Measurements published in the antibiotic and cytotoxicity screens of Wong et al. (2023).
About 3,300 (8.5%) of roughly 39,000 compounds were called active. This is one part of a sample in which actives are shown more often than they occur.

system: HepG2; experiment: cytotoxicity call (relative viability < 0.9); details: 10 µM

**Q.** `COc1cccc(C#Cc2ccc3c(c2)O[C@@H](CN(C)C(=O)c2ccccn2)[C@@H](C)CN([C@@H](C)CO)S3(=O)=O)c1` was tested. Which cytotoxicity call did it give?
**A.** inactive

**Q.** `C[C@@H](O)[C@H](N)C(=O)N[C@@H](CCCCN)C(=O)N1CCC[C@H]1C(=O)N[C@@H](CCCNC(=N)N)C(=O)O` was tested. Which cytotoxicity call did it give?
**A.** inactive

**Q.** `Cc1noc(C)c1NC(=O)Nc1ccc2c(c1)C(=O)N([C@H](C)CO)C[C@H](C)[C@@H](CN(C)S(C)(=O)=O)O2` was tested. Which cytotoxicity call did it give?
**A.** inactive

**Q.** With `COC(=O)CCCCCCC(=O)N/N=C/[C@H](O)[C@H](O)[C@@H](O)[C@H](C)O` as the compound, how does the cytotoxicity call read?
**A.** inactive

**Q.** `CCC(C)C1OC2(CCC1C)CC1CC(CC=C(C)C(OC3CC(OC)C(OC4CC(OC)C(O)C(C)O4)C(C)O3)C(C)C=CC=C3COC4C(O)C(C)=CC(C(=O)O1)C34O)O2` (stereo not given) was tested. Which cytotoxicity call did it give?
**A.** active

**Q.** `O=C(O)[C@H]1CCS(=O)(=O)C1` was tested. Which cytotoxicity call did it give?
**A.** inactive

**Q.** For `Cc1ccc(S(=O)(=O)N(C)C[C@H]2OCCCC[C@@H](C)Oc3ccc(NC(=O)Nc4ccc5c(c4)OCO5)cc3C(=O)N([C@@H](C)CO)C[C@H]2C)cc1`, which cytotoxicity call is on record?
**A.** inactive

**Q.** `COc1cccc(NC(=O)N(C)C[C@@H]2Oc3ncc(C#Cc4ccncc4)cc3C(=O)N([C@H](C)CO)C[C@@H]2C)c1` was tested. Which cytotoxicity call did it give?
**A.** inactive

**Q.** `COc1ccc(S(=O)(=O)N(C)C[C@H]2OCCCC[C@@H](C)Oc3ccc(NC(=O)NC4CCCCC4)cc3C(=O)N([C@@H](C)CO)C[C@H]2C)cc1` was tested. Which cytotoxicity call did it give?
**A.** active

**Q.** `CO[C@@H]1CN(C)C(=O)c2ccc(NC(=O)Nc3ccccc3F)cc2OC[C@H](C)N(Cc2ccccc2C(=O)O)C[C@H]1C` was tested. Which cytotoxicity call did it give?
**A.** inactive

**Q.** With `Cc1ccc(S(=O)(=O)N(C)C[C@@H]2Oc3ncc(C#CC4(O)CCCC4)cc3C(=O)N([C@@H](C)CO)C[C@H]2C)cc1` as the compound, how does the cytotoxicity call read?
**A.** inactive

**Q.** With `CC(=O)N[C@@H]1CC[C@H](CCNC(=O)C2CC2)O[C@H]1CO` as the compound, how does the cytotoxicity call read?
**A.** inactive

**Q.** For `CCCSc1nc(N[C@@H]2C[C@H]2c2ccc(F)c(F)c2)c2nnn([C@@H]3C[C@H](OCCO)[C@@H](O)[C@H]3O)c2n1`, which cytotoxicity call is on record?
**A.** inactive

**Q.** With `CCC(C)C1OC2(C=CC1C)CC1CC(CC=C(C)C(OC3CC(OC)C(OC4CC(OC)C(O)C(C)O4)C(C)O3)C(C)C=CC=C3COC4C(OC)C(C)=CC(C(=O)O1)C34O)O2` (stereo not given) as the compound, how does the cytotoxicity call read?
**A.** active

**Q.** `O=C(C[C@H]1CC[C@H](NC(=O)c2cccnc2)[C@@H](CO)O1)NCCN1CCCCC1` was tested. Which cytotoxicity call did it give?
**A.** inactive

**Q.** For `COCC(=O)N[C@@H]1C=C[C@H](CC(=O)N2CCCCC2)O[C@@H]1CO`, which cytotoxicity call is on record?
**A.** inactive

**Q.** With `CCN(CC)CCOCCOC(=O)C(CC)(CC)c1ccccc1.O=C(O)CC(O)(CC(=O)O)C(=O)O` as the compound, how does the cytotoxicity call read?
**A.** inactive

**Q.** For `COc1cccc(CNC(=O)C[C@@H]2C=C[C@H](NC(=O)C3CCOCC3)[C@H](CO)O2)c1`, which cytotoxicity call is on record?
**A.** inactive

**Q.** How did the cytotoxicity call turn out when `COc1ccc(NC(=O)Nc2ccc3c(c2)C(=O)N([C@H](C)CO)C[C@@H](C)[C@H](CN(C)Cc2ccc4c(c2)OCO4)OCCCC[C@@H](C)O3)cc1` was run?
**A.** inactive

**Q.** For `COc1ccc(NC(=O)N(C)C[C@@H]2OCCCC[C@@H](C)Oc3ccc(NS(=O)(=O)c4ccc(Cl)cc4)cc3C(=O)N([C@@H](C)CO)C[C@@H]2C)cc1`, which cytotoxicity call is on record?
**A.** inactive

**Q.** `C[C@H]1CN([C@@H](C)CO)C(=O)Cc2cc(NC(=O)CCN3CCOCC3)ccc2O[C@H]1CN(C)S(=O)(=O)c1ccc(Cl)cc1` was tested. Which cytotoxicity call did it give?
**A.** inactive

**Q.** How did the cytotoxicity call turn out when `Nc1cc(-c2ccccc2)ccc1O` was run?
**A.** inactive

**Q.** Which cytotoxicity call does the source give for `Cc1ccc(S(=O)(=O)Nc2cccc3c2O[C@@H](CN(C)Cc2ccc(Cl)c(Cl)c2)[C@@H](C)CN([C@@H](C)CO)C3=O)cc1` here?
**A.** inactive

**Q.** Which cytotoxicity call does the source give for `CCC(=O)OC1(C(=O)SCF)C(C)CC2C3CC(F)C4=CC(=O)C=CC4(C)C3(F)C(O)CC21C` (stereo not given) here?
**A.** inactive

**Q.** For `CC1(C)[C@H]2C[C@@H](O[C@H]3O[C@@H](CO)[C@@H](O)[C@@H](O)[C@@H]3O)[C@@]1(C)C[C@@H]2O`, which cytotoxicity call is on record?
**A.** inactive

**Q.** `C[C@@H]1CN([C@H](C)CO)C(=O)c2cc(NC(=O)NC3CCCCC3)ccc2O[C@@H]1CN(C)Cc1ccc(C(=O)Nc2ccccc2N)cc1` was tested. Which cytotoxicity call did it give?
**A.** inactive

**Q.** With `COCC#Cc1ccc2c(c1)O[C@H](CN(C)C(=O)Nc1ccccc1F)[C@H](C)CN([C@H](C)CO)S2(=O)=O` as the compound, how does the cytotoxicity call read?
**A.** inactive

**Q.** For `C[C@@H]1CN([C@@H](C)CO)C(=O)c2cc(NC(=O)CCCCCC(=O)Nc3ccccc3N)ccc2O[C@@H]1CN(C)CC1CCCCC1`, which cytotoxicity call is on record?
**A.** inactive

**Q.** Which cytotoxicity call does the source give for `CON=C1CC2(CC3CC(CC=C(C)CC(C)C=CC=C4COC5C(O)C(C)=CC(C(=O)O3)C45O)O2)OC(C(C)=CC(C)C)C1C` (stereo not given) here?
**A.** active

**Q.** For `C[C@@H]1CN([C@H](C)CO)C(=O)c2cc(NC(=O)Nc3cccc4ccccc34)ccc2O[C@@H](C)CCCCO[C@@H]1CN(C)Cc1ccc2c(c1)OCO2`, which cytotoxicity call is on record?
**A.** active

**Q.** For `C[C@@H]1CCCCO[C@@H](CN(C)C(=O)NC2CCCCC2)[C@@H](C)CN([C@H](C)CO)C(=O)c2cc(NC(=O)Cc3ccccc3)ccc2O1`, which cytotoxicity call is on record?
**A.** inactive

**Q.** For `O=C(C[C@H]1CC[C@H]2[C@@H](COC[C@H](O)CN2C(=O)Nc2ccc(C(F)(F)F)cc2)O1)NCCc1ccncc1`, which cytotoxicity call is on record?
**A.** inactive

**Q.** How did the cytotoxicity call turn out when `CCS(=O)(=O)N1Cc2cc(C(=O)NCCOC)nc(-c3cccc(-c4ccncc4)c3)c2[C@H]1CCO` was run?
**A.** inactive

**Q.** How did the cytotoxicity call turn out when `CC1C2CCC3C4CC=C5CC(N(C)C)CCC5(C)C4CCC32CN1C` (stereo not given) was run?
**A.** active
